Assay outcomes (PubChem)
KCNQ2 inh: blocks the rat KCNQ2 potassium channel; CHO-K1 KCNQ2, FluxOR thallium flux, 20 min; active compounds read low; B-score at 10 µM; actives 1.1% (n = 310,000);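 active = fluorescence ratio B-score at most minus 3 library SDs, with starting brightness B-score within 2 library SDs, cut at about -5.5 in these data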
Target sequence (O88943 whole entry, looked up): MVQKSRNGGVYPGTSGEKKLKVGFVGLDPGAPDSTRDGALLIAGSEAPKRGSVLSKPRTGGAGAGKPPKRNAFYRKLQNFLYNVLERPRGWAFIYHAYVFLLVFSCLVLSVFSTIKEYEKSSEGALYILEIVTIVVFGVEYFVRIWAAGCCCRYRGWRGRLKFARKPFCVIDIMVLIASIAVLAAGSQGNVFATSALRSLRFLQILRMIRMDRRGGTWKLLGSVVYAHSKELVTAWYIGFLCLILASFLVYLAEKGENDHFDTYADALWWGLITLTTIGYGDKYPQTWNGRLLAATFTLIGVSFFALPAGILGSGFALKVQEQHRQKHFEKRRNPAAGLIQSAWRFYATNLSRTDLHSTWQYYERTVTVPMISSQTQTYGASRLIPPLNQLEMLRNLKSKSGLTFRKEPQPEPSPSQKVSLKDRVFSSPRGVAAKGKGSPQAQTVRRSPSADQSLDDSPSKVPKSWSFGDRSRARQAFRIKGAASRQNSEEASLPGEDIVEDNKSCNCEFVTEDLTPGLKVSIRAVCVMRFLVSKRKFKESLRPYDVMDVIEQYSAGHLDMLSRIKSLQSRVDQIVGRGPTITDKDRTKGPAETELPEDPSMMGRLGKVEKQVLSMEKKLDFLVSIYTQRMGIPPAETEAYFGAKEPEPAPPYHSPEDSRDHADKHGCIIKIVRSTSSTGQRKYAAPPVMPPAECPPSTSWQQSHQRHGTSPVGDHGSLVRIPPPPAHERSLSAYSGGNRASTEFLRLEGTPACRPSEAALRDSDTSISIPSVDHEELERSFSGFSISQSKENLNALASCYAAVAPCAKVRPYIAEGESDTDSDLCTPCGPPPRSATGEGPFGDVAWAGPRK
KCNQ2 pot: enhances the rat KCNQ2 potassium channel; CHO-K1 KCNQ2, FluxOR thallium flux fluorescence; active compounds read high; B-score at 10 µM; actives 0.54% (n = 310,000);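 active = fluorescence ratio B-score at least 3 SD of library B-scores, with initial fluorescence B-score within 3 of them, cut at about 5.3 in these data; same plate scores as AID 2156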;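 also: B-score of peak minus minimum over baseline fluorescence ratio after K+ and Tl+ stimulus; positive B-score means potentiation of KCNQ2 with more thallium influx and brighter signal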
Active calls of the source: *; i = inactive; · = no result given. Sampled rows, rich in hits. Any-hit rate of the full collection: about 1.6%.

SMILES | KCNQ2 inh | KCNQ2 pot
COc1cccc(NC(=S)N(Cc2ccccn2)Cc2ccccc2Cl)c1 | i | ·
CCN(CC)C(=S)NC(=O)c1ccc(Cl)cc1Cl | i | 4.2
CCCCN(CCCC)C(=O)C1(P(=O)(c2ccccc2)c2ccccc2)CCC1 | -6.2* | -6.2
Cc1c(Cl)cccc1NCC(=O)Nc1ccc(Cl)cc1F | -6.8* | -6.8
CN(C)c1nnnn1Cc1ccccc1 | i | ·
C[C@@H]1CC=C[C@H]2[C@H]1C(=O)N(Cc1ccccc1)[C@H]2c1ccc(C(F)(F)F)cc1 | i | ·
O=C(NC(=S)NC1CCCC1)c1ccccc1Br | i | 1.9
COc1ccccc1CN(C)C(=O)c1cnc(C)cn1 | i | 0.37
CCC(=O)N1c2ccc(S(=O)(=O)N3CCN(c4cc(C)ccc4C)CC3)cc2CC1C (stereo not drawn) | i | ·
CCCN(CCC)CC(O)Cn1cc(/C=C/C(=O)c2ccccc2)c2ccccc21 (stereo not drawn) | -6.3* | -6.3
O=C1c2ccccc2NC(c2ccc(O)cc2)N1c1ccccc1 (stereo not drawn) | i | 0.1
O=C(NCCN1CCOCC1)c1ccccc1N1C(=O)[C@@H]2Cc3c([nH]c4ccccc34)C(c3ccccc3)N2C1=O (stereo partly drawn) | i | ·
COC(=O)c1ccc(C)c(NC(=S)NCc2ccc(Cl)cc2)c1 | i | 0.41
CCc1ccc(CN(C)C(C)C(=O)NCc2ccccc2)cc1 (stereo not drawn) | i | ·
Cc1nc(N2CCOCC2)c2cc(-c3ccccc3)sc2n1 | i | ·
Cc1cc(C)cc(NC(=O)c2ccc(Cn3nc(C)c(Cl)c3C)o2)c1 | i | ·
COC(=O)/C=C/c1ccc2c(c1)OCO2 | i | 1.8
CCCNC(=S)NC1CC2CCCC(C1)N2Cc1ccc(F)cc1 (stereo not drawn) | i | 0.59
COc1ccc2cc(C(=O)N3CCN(c4cccc(C)c4C)CC3)[nH]c2c1 | -6.2* | -6.2
CC(=O)N1c2ccc(S(=O)(=O)NCCC(=O)Nc3ccc(C)c(Cl)c3)cc2CC1C (stereo not drawn) | i | 0.1
COc1ccc(CN(C)C(=O)c2[nH]c(C)c(C(C)=O)c2C)cc1F | i | ·
Fc1ccc(-c2csc(=S)[nH]2)cc1 | i | 11*
CCOC(=O)COc1c(OC)cc(Cl)cc1C1Nc2ccccc2C(=O)N1c1ccccc1 (stereo not drawn) | -5.6* | -5.6
Cc1nn(C(C)C(=O)O)c(=O)c2c1sc1ccccc12 (stereo not drawn) | i | ·
CCCCCC(=O)O[C@]1(C(C)=O)CC[C@H]2[C@@H]3CCC4=CC(=O)CC[C@]4(C)[C@H]3CC[C@@]21C | -7.2* | -7.2
SMILES | KCNQ2 inh | KCNQ2 pot
CCCCN(C)C1CCN(C(=S)Nc2cccc(SC)c2)CC1 | i | 2.1
CC1CCN(S(=O)(=O)c2cccc(C(=O)Nc3ccccc3)c2)CC1 | i | ·
CCOC(=O)c1ccc(/C=C2/C=C(c3ccccc3)N(c3ccc(Cl)c(C(=O)O)c3)C2=O)cc1 | i | ·
Cc1nc(SC(C(=O)c2ccccc2)c2ccccc2)nc2ccccc12 (stereo not drawn) | i | ·
COc1ccccc1C1CN(c2ccc(F)cc2F)N=C1c1cccs1 (stereo not drawn) | -7.8* | -7.8
c1ccc(-c2c(-c3ccccc3)n(Cc3ccco3)c3ncnc(NCCCn4ccnc4)c23)cc1 | -11* | -11
Cc1cccc(C)c1OCc1cc(C(=O)N2CCCCCCC2)no1 | -6.5* | -6.5
COc1ccc(C(CNC(=O)c2oc3ccc(Br)cc3c2C)N2CCCCC2)cc1 (stereo not drawn) | -6.2* | -6.2
NC(=O)c1nsc(C(=O)N(Cc2ccccc2Cl)C(C(=O)NCC2CCCO2)c2ccc(O)cc2)c1N (stereo not drawn) | i | 0.8
O=C1CC(c2ccc(O)c(O)c2)Oc2cc(O)cc(O)c21 (stereo not drawn) | i | 0.26
O=[N+]([O-])c1cc(O)c2ncccc2c1 | i | 10*
Cc1cc(C)c2sc(N(CCCN(C)C)C(=O)c3ccc(S(=O)(=O)N4CCCc5ccccc54)cc3)nc2c1 | -7.7* | -7.7
Cc1nn(CC(=O)NCC(C)c2ccccc2)c(=O)c2cc(-c3ccccc3)nn12 (stereo not drawn) | i | ·
O=C(Nc1cccc(F)c1)N1CC=C(c2ccc(Cl)cc2)CC1 | -6.6* | -6.6
CC(C)CN(CC(C)C)CC(O)COc1ccc([N+](=O)[O-])cc1 (stereo not drawn) | i | ·
COc1ccc(/C=N/Nc2nc(C(=O)O)cs2)cc1 | i | ·
CNc1nc(SCc2ccc(C)cc2)nc2c1CCCC2 | i | ·
N#C/C(=C\c1cccc(NC(=O)c2ccccc2Cl)c1)C(=O)NCCc1ccccc1 | i | ·
Cc1cc(C(=O)NCc2cccc(Cl)c2)c2ccccc2n1 | i | ·
OC1c2cc(Br)ccc2N=C2CCCN21 (stereo not drawn) | -7.7* | -7.7
C/C(=N\NC(=O)c1nnn(-c2nonc2N)c1CN1CCC(C)CC1)c1cccc(Br)c1 | -5.7* | -5.7
CCn1nnc(NC(=O)c2ccco2)n1 | i | ·
COc1ccccc1NC(=S)NCCc1ccc(Cl)cc1 | -6.2* | -6.2
Cc1ccc2c(c1)N(S(=O)(=O)c1ccc(F)cc1)C(C(C)(C)C)CO2 (stereo not drawn) | -6.9* | -6.9
COc1ccc(CNCc2ccncc2)c(OC)c1 | i | 1.5
SMILES | KCNQ2 inh | KCNQ2 pot
CC(C)c1nc(SCC(=O)Nc2nccs2)c2ccccc2n1 | i | 0.11
Cc1sc2nc(CSc3ccccc3)nc(N3CCC(C(N)=O)CC3)c2c1C | i | 1.4
C=CCNC(=S)Nc1sc2c(c1C(=O)OCC)CC(C)(CC)OC2 (stereo not drawn) | i | 9.9*
COc1ccc(C(CNC(=O)c2ccc(S(=O)(=O)N3CCCC3)cc2)N2CCOCC2)cc1 (stereo not drawn) | i | ·
Cc1ccccc1NC1=NC(=S)N(c2ccccc2)C12CCCCC2 | i | 5.5*
O=C(CCS(=O)(=O)c1ccccc1)NC1CCCCC1 | i | 0.47
COC(=O)c1ccccc1NC(=O)c1ccc(COc2cc(C)cc(C)c2)o1 | -6.4* | -6.4
Cc1cc(Nc2ccccc2)c2c([N+](=O)[O-])ccc(C)c2n1 | -7.3* | -7.3
O=C(Nc1ncccc1O)C1CCN(S(=O)(=O)c2ccc3ccccc3c2)CC1 | i | 0.06
CCN(CC)CCNc1nc(C(F)(F)F)nc2c1nnn2Cc1ccccc1 | i | 2.2
CN1CCN(CCCNC(=O)c2ccc(CSCc3cccc(Cl)c3)o2)CC1 | i | 1.2
Cc1ccc(S(=O)(=O)N[C@H](C(=O)OCC(=O)N2N=C(c3ccc(Cl)cc3)CC2c2ccco2)C(C)C)cc1 (stereo partly drawn) | -6.1* | -6.1
O=C(Oc1ccc(-c2nnco2)cc1)C1CCN(C(=O)c2ccc(F)cc2)CC1 | i | 0.26
CC1CC(=O)N(CC(=O)NCc2ccccc2)c2ccccc2S1(=O)=O (stereo not drawn) | i | ·
COc1ccccc1CN1[C@@H](CC(C)=O)c2cc(C(F)(F)F)ccc2S1(=O)=O | i | 0.01
CCOC(=O)C1CCC/C1=N\NC(=O)CN(c1cc(OC)ccc1OC)S(=O)(=O)c1ccccc1 (stereo not drawn) | i | ·
C=Cn1cc[n+](CC(=O)c2ccc(Br)cc2)c1 | i | ·
COc1ccccc1C(=O)NCC(c1ccco1)N1CCc2ccccc21 (stereo not drawn) | -6.3* | -6.3
CN1CCN(S(=O)(=O)c2cccc(C(=O)Nc3ccccc3N3CCCCC3)c2)CC1 | -6* | -6
